Our source for the potency estimated from few doses values is paper PMC11062922 (Nature Chemical Biology, 2023).

Like-named read-outs stand apart in the source and are kept apart here.

Set-up in all cases: species or system human, MV4-11 + K-562 + COLO205 + SK-N-BE2 + OVCAR-8
In one assay the test system is ATM. As to conditions: read-out: apparent Kd, n = 1.
The next assay relates to AURKA. The note with it: read-out: apparent Kd, n = 1.
The subject of the next assay is BCR. As to conditions: read-out: apparent Kd, n = 1.
Another assay concerns CAMKK2. The note with it: read-out: apparent Kd, n = 1.
The subject of the next assay is CHEK1. The note with it: read-out: apparent Kd, n = 1.
The next assay relates to EPHA4. The note with it: read-out: apparent Kd, n = 1.
A further assay relates to EPHA5. As to conditions: read-out: apparent Kd, n = 1.
In a further assay the test system is EPHB2. The note with it: read-out: apparent Kd, n = 1.
The subject of a further assay is EPHB4. As to conditions: read-out: apparent Kd, n = 1.
The next assay concerns MARK3. The note with it: read-out: apparent Kd, n = 1.
In the next assay the test system is PRKACB. As to conditions: read-out: apparent Kd, n = 1.
The next assay deals with PRKAG2. As to conditions: read-out: apparent Kd, n = 1.
Another assay has as its system RPS6KA4. As to conditions: read-out: apparent Kd, n = 1.
The next assay concerns TNK1. The note with it: read-out: apparent Kd, n = 1.
Another assay concerns TNK2. The note with it: read-out: apparent Kd, n = 1.
The subject of a further assay is CSNK1D. The note with it: read-out: apparent Kd, n = 1.
The subject of a further assay is PRKACA. As to conditions: read-out: apparent Kd, n = 1.
The test system of the next assay is CDK16. The note with it: read-out: apparent Kd; compound concentrations: 100 nM and 1000 nM (sheet 'Samples'), CATDS: 4.4691246534882996E-3; n = 1.
A further assay relates to MAPK9. As to conditions: read-out: apparent Kd; compound concentrations: 100 nM and 1000 nM (sheet 'Samples'), CATDS: 4.8352586021379899E-3; n = 1.
Another assay relates to STK4. As to conditions: read-out: apparent Kd; compound concentrations: 100 nM and 1000 nM (sheet 'Samples'), CATDS: 4.4233826553232904E-3; n = 1.
Where [1] appears, read: compound concentrations:100 nM and 1000 nM (sheet 'Samples').

As to `O=C1NC(=O)C(N2CCc3ccccc32)=C1c1ccccc1Cl` [SB-373598], the potency estimated from few doses in the assay with ATM (setting [1]) was 0.0391 µM; with AURKA (setting [1]) it was 0.295 µM; in the assay on BCR (setting [1]), 0.243 µM; in the assay on CAMKK2 (setting [1]) it was 0.588 µM; in the assay with CHEK1 (setting [1]), 0.999 µM; with EPHA4 (setting [1]) it was 0.387 µM. Besides, the potency estimated from few doses in the assay with EPHA5 (setting [1]) is 0.276 µM; with EPHB2 (setting [1]) it was 0.11 µM; with EPHB4 (setting [1]), 0.129 µM; in the assay with MARK3 (setting [1]) it was 1.28 µM; in the assay with PRKACB (setting [1]) it was 1.48 µM; in the assay on PRKAG2 (setting [1]) it was 1.39 µM. The figures for the potency estimated from few doses in the assay with RPS6KA4 (setting [1]), in the assay with TNK1 (setting [1]) and in the assay on TNK2 (setting [1]) were 1.22 µM, 0.0313 µM and 0.108 µM, respectively.

In the case of `Cc1ccc2c(-c3ccncc3)c(-c3ccc(F)cc3)nn2c1.Cl` [GW461484A], the potency estimated from few doses in the assay on ATM (setting [1]) is 0.262 µM; in the assay with BCR (setting [1]), 0.545 µM; in the assay with CAMKK2 (setting [1]), 1.18 µM; with CHEK1 (setting [1]) it was 1.87 µM; in the assay with CSNK1D (setting [1]) it was 0.125 µM; in the assay with EPHA4 (setting [1]) it was 0.55 µM. Also, the potency estimated from few doses in the assay on EPHA5 (setting [1]) was 0.429 µM; in the assay with EPHB2 (setting [1]), 0.341 µM; with EPHB4 (setting [1]), 0.275 µM; with PRKACA (setting [1]), 1.9 µM; in the assay on PRKAG2 (setting [1]), 0.417 µM; with TNK1 (setting [1]), 0.28 µM. In the assay on TNK2 (setting [1]), the potency estimated from few doses is 0.328 µM.

Take `Cn1ncc2c(N)ncnc21` [SKF-18267]: the potency estimated from few doses is 0.152 µM in the assay with ATM (compound concentrations: 100 nM and 1000 nM (sheet 'Samples'), CATDS: 1.5157721070637E-2); 0.594 µM in the assay on AURKA (compound concentrations: 100 nM and 1000 nM (sheet 'Samples'), CATDS: 5.9187216005476898E-3); 0.729 µM in the assay with BCR (compound concentrations: 100 nM and 1000 nM (sheet 'Samples'), CATDS: 5.2917709527679404E-3); 0.967 µM with CAMKK2 (compound concentrations: 100 nM and 1000 nM (sheet 'Samples'), CATDS: 4.5998229458051997E-3); 1.03 µM in the assay with CDK16; 1.83 µM with CHEK1 (compound concentrations: 100 nM and 1000 nM (sheet 'Samples'), CATDS: 3.5654135420005399E-3). The potency estimated from few doses in the assay on CSNK1D (compound concentrations: 100 nM and 1000 nM (sheet 'Samples'), CATDS: 5.3650887558765398E-3) is 0.71 µM; in the assay with EPHA4 (compound concentrations: 100 nM and 1000 nM (sheet 'Samples'), CATDS: 3.9748200426908999E-3), 1.36 µM; in the assay with EPHA5 (compound concentrations: 100 nM and 1000 nM (sheet 'Samples'), CATDS: 5.0507447831964402E-3) it was 0.798 µM; in the assay with EPHB2 (compound concentrations: 100 nM and 1000 nM (sheet 'Samples'), CATDS: 4.50420726302921E-3) it was 1.01 µM; with EPHB4 (compound concentrations: 100 nM and 1000 nM (sheet 'Samples'), CATDS: 5.4338505062104699E-3), 0.694 µM; in the assay on MAPK9, 0.871 µM. The potency estimated from few doses is 2.06 µM in the assay on MARK3 (compound concentrations: 100 nM and 1000 nM (sheet 'Samples'), CATDS: 3.4367127016050499E-3); 1.5 µM with PRKACA (compound concentrations: 100 nM and 1000 nM (sheet 'Samples'), CATDS: 3.8266361716822101E-3); 0.85 µM with PRKACB (compound concentrations: 100 nM and 1000 nM (sheet 'Samples'), CATDS: 4.8946075790836903E-3); 0.539 µM in the assay on PRKAG2 (compound concentrations: 100 nM and 1000 nM (sheet 'Samples'), CATDS: 6.26452346247391E-3); 1.2 µM with RPS6KA4 (compound concentrations: 100 nM and 1000 nM (sheet 'Samples'), CATDS: 4.17505153349991E-3); 1.05 µM in the assay with STK4. Further, the potency estimated from few doses was 0.714 µM in the assay with TNK1 (compound concentrations: 100 nM and 1000 nM (sheet 'Samples'), CATDS: 5.3510619534007497E-3); 0.604 µM in the assay with TNK2 (compound concentrations: 100 nM and 1000 nM (sheet 'Samples'), CATDS: 5.8659667131667897E-3).
